Publication PMC7826789 (International Journal of Molecular Sciences, 2021)

Key:
[1] = test system: ABL1
[2] = test system: T1, YSK1; settings: Compound Concentration (nM):1000
T1 construct: gene STK25

[3] = test system: T2, YSK4; settings: Compound Concentration (nM):1000
T2 construct: gene MAP3K19

[4] = test system: ZAK; settings: Compound Concentration (nM):1000
[5] = test system: ZAP70; settings: Compound Concentration (nM):1000
[6] = test system: T3, p38-alpha; settings: Compound Concentration (nM):1000
T3 construct: gene MAPK14

[7] = test system: T4, p38-beta; settings: Compound Concentration (nM):1000
T4 construct: gene MAPK11

[8] = test system: T5, p38-delta; settings: Compound Concentration (nM):1000
T5 construct: gene MAPK13

[9] = test system: T6, p38-gamma; settings: Compound Concentration (nM):1000
T6 construct: gene MAPK12
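For Percent Control in this document: KINOMEscan scanMAX binding as percent activity remaining versus control; lower means stronger binding.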

Row | SMILES | Kinases covered [1] | Percent Control [2] [%] | Percent Control [3] [%] | Percent Control [4] [%] | Percent Control [5] [%] | Percent Control [6] [%] | Percent Control [7] [%] | Percent Control [8] [%] | Percent Control [9] [%]
1 | O=C(NCCO)c1cccc(-c2cc(Nc3ccc(OC(F)(F)F)cc3)ncn2)c1 [GNF-5] | ABL1 | – | – | – | – | – | – | – | –
2 | COc1ccc(COc2ccc(Cc3cnc(N)nc3N)cc2OC)cc1 [GW632580X] | – | 100 | 91 | 87 | 97 | 100 | 100 | 85 | 89
3 | Cl.c1ccc(Cc2nc3ccc(Nc4ncnc5ccccc45)cc3[nH]2)cc1 [GR269666A] | – | 87 | 100 | 100 | 90 | 100 | 100 | 100 | 100
4 | C[C@@H](Oc1cc(-n2cnc3ccc(OC4CCN(C)CC4)cc32)sc1C(N)=O)c1ccccc1Cl [GSK579289A] | – | 74 | 32 | 69 | 93 | 100 | 76 | 100 | 81
5 | CCS(=O)(=O)c1ccc(OC)c(Nc2ncc(-c3cccc(OC)c3)o2)c1 [GW580509X] | – | 81 | 96 | 100 | 100 | 100 | 100 | 100 | 100
6 | COc1ccc2cc(-c3c(-c4ccncc4)nc(-c4ccc(S(C)(=O)=O)cc4C)n3C)ccc2c1 [SB-633825] | – | 100 | 66 | 89 | 84 | 100 | 79 | 83 | 100
7 | NS(=O)(=O)c1ccc(N/N=C2\C(=O)Nc3ccc(C(=O)NCc4ccncc4)cc32)cc1 [GW300657X] | – | 76 | 2.4 | 100 | 85 | 100 | 100 | 100 | 42
8 | O=C(Nc1n[nH]c2nc(-c3ccc(O)cc3)c(Br)cc12)C1CC1 [SB-725317] | – | 79 | 4.3 | 100 | 100 | 100 | 74 | 100 | 81
9 | COc1cccc(-c2c[nH]c3c(N/N=C/c4ccncc4)ncnc23)c1 [GW814408X] | – | 65 | 0.7 | 17 | 89 | 100 | 100 | 100 | 100
10 | NS(=O)(=O)c1ccc(N/N=C2\C(=O)Nc3ccc(Cl)cc32)cc1 [GW280670X] | – | 80 | 31 | 100 | 100 | 100 | 100 | 100 | 100
11 | CC(C)COC(=O)c1ccc2c(c1)/C(=C/Nc1ccc(S(N)(=O)=O)cc1)C(=O)N2 [GW416981X] | – | 65 | 11 | 100 | 100 | 100 | 100 | 100 | 100
12 | NS(=O)(=O)c1ccc(N/N=C2\C(=O)Nc3ccc(C(=O)NCCc4c[nH]cn4)cc32)cc1 [GW300660X] | – | 84 | 3.7 | 96 | 79 | 100 | 100 | 100 | 84
13 | NS(=O)(=O)c1ccc(Nc2ncc(-c3ccccc3)o2)cc1 [GW572399X] | – | 54 | 30 | 100 | 100 | 100 | 100 | 100 | 100
14 | CC1=C(C(=O)Nc2ccc3[nH]ncc3c2)C(c2ccc3ccccc3c2)CC(=O)N1 (stereo not shown) [GSK270822A] | – | 68 | 75 | 92 | 99 | 100 | 100 | 94 | 100
15 | COc1ccc2c(-c3ccnc(Nc4cccc(OC(F)(F)F)c4)n3)cnn2n1 [GW810372X] | – | 85 | 39 | 69 | 86 | 100 | 100 | 100 | 77
16 | Cl.O=C(Nc1ccc(Oc2ccc3[nH]c(NC(=O)c4ccccc4)nc3c2)cc1)Nc1cc(C(F)(F)F)ccc1F [GW709042A] | – | 78 | 69 | 6.9 | 94 | 98 | 52 | 100 | 82
